The source made the active and inactive calls. Entries that show only a call come without a potency. Calls follow the shape of the dose curve; as a rule, active = well fitted curve in the direction sought with a large enough effect; inconclusive = small, poorly fitted or top-dose-only effect, or another doubt; inactive = no such curve, though single readings can be large or run the other way.
molecular target: Hexokinase-4 (Homo sapiens) + Glucokinase regulatory protein (Homo sapiens) (UniProt P35557+Q14397); experiment: qHTS assay for inhibitors of recombinant human GCK-GKRP interaction: HTRF assay (AID 743207); conditions: recombinant GCK-GKRP HTRF binding, 60 min, with sorbitol-6-phosphate; series mostly up to 57.5 µM
From the text: Glucokinase (GCK) is a glucose sensor in hepatocytes and pancreatic beta-cells. Hepatic GCK is regulated by glucokinase regulatory protein (GKRP), which is predominantly localized to the liver. GKRP binds to GCK inhibiting its activity in the fasting state while in the presence of glucose the GKRP is displaced. There is an additional layer of regulation by fructose 1-phosphate and fructose 6-phosphate, which inhibit and enhance the GCK-GKRP interaction, respectively. GCK plays a role in glucose homeostasis and there is an interest in the development of strategies to activate GCK to lower blood glucose levels in type 2 diabetes. To date the majority of effort has focused on direct activation of GCK and the assays developed herein look to activate GCK by inhibiting its binding to GKRP. A compound that inhibits the interaction of GCK with GKRP could be important for the treatment of diabetes and can also be used as a tool compound to further elucidate GCK-GKRP biology. To that end, we have developed an HTS biochemical assay using HTRF technology for to interrogate the GCK-GKRP interaction. This assay was screened against a small compound library to look for modulators of activity.
3 uL of 5 nM GST-GCK and 5 nM FLAG-GKRP proteins with 2 uM S6P (columns 1-2, 4-48; Millipore, Billerica, MA) are dispensed into Greiner, white solid-bottom 1536-well assay plates; columns 3 receive buffer without GCK as a control for maximum inhibition. Buffer contains 2 mM MgCl2, 25 mM KCl, 25 mM Hepes, 1 mM DTT, 0.1% Tween 20 and 0.025% BSA and the pH was adjusted to 7.1. Compounds (23 nL) are then transferred via Kalypsys pin tool equipped with 1536-pin array (10 nL slotted pins, V&P Scientific, San Diego, CA). The library compounds are in columns 5-48 and columns 1-4 serve as controls with DMSO in columns 1 and 3 and 26 mM 1:1.5 fold serial of gluckokinase activator (GKA-EMD) in column 2 and 26 mM of the glucokinase activator (GKA-EMD) in column 4. Following addition of compound, 1 uL of detection antibodies (anti-Flag XL 665 and anti-GST K in reconstitution buffer from Cisbio, Bedford, MA; 0.7 ng/well and 0.0945 ng/well, respectively) is added, and the mixture is allowed to equilibrate for 60 minutes at room temperature. Data are normalized to DMSO-treated control columns with (maximum signal) and without (minimum signal) enzyme. Plates were read on an Envision plate reader (PerkinElmer, Shelton, CT, USA) with excitation at 320 nm and dual-wavelength detection at the Fret donor wavelength (615 nm) and the FRET acceptor wavelength (665 nm).

Hexokinase-4 (Homo sapiens) + Glucokinase regulatory protein (Homo sapiens), sequence (P35557 whole entry, looked up): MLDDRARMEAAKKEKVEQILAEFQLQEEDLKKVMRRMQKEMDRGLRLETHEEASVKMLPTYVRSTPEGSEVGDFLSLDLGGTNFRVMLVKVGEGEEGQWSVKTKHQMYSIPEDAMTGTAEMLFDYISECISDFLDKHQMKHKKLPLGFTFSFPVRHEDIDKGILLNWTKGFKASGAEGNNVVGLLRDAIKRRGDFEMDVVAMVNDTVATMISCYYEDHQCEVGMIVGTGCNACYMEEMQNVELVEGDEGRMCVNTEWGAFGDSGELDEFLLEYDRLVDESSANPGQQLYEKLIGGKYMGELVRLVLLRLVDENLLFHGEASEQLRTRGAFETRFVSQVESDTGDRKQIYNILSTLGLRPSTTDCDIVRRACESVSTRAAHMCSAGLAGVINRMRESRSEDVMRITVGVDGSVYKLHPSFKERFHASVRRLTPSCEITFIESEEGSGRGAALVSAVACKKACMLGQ
Hexokinase-4 (Homo sapiens) + Glucokinase regulatory protein (Homo sapiens), sequence (Q14397 whole entry, looked up): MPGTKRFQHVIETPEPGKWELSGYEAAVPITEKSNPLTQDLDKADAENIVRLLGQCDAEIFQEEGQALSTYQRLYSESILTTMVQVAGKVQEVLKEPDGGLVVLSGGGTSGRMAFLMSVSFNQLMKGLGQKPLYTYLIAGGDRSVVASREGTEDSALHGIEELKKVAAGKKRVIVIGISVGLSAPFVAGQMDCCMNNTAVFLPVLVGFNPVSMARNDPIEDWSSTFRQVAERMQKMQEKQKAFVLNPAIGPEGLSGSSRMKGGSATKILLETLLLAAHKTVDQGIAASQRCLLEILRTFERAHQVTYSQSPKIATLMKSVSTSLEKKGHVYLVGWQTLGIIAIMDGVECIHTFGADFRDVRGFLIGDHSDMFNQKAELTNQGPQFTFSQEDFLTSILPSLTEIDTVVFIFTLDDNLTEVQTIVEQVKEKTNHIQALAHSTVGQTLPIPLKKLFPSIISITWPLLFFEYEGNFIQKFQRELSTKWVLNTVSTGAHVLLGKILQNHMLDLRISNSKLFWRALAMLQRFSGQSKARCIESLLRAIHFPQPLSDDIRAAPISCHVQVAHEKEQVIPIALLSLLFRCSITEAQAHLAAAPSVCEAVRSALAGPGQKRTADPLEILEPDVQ

Row | Compound | Potency
1 | O=C(/C=C/c1ccc(O)cc1)c1ccc(O)cc1O | inactive
2 | COc1cc(SC)ccc1C(=O)N1CCC(Cc2ccccc2)CC1 | inactive
3 | O=C(O)CCCC[C@@H]1CCSS1 | inactive
4 | N#C/C(=C\c1ccc(-c2cc(Cl)ccc2Cl)o1)C(=O)Nc1cccc2ncccc12 | inactive
5 | CN1CCc2cccc3c2C1Cc1ccc(O)c(O)c1-3 (stereo not given) | inactive
6 | CCCCCCCCCCCCCCCCCC(=O)NCC(COP(=O)([O-])OCC[N+](C)(C)C)OCC (stereo not given) | inactive
7 | CN1CCc2ccccc2Cc2[nH]c3ccccc3c2CC1 | inactive
8 | C=CC(C)=C[C@@]1(C)SC(=O)C(C)=C1O | inactive
9 | NCCCS(=O)(=O)O | inactive
10 | CC1OC1P(=O)(O)O (stereo not given) | inactive
11 | Nc1nc(SCc2ccc([N+](=O)[O-])cc2)c2ncn([C@@H]3O[C@H](CO)[C@@H](O)[C@H]3O)c2n1 | inactive
12 | COc1ccc(NC(=O)/C=C/c2ccc(Cl)cc2)cc1 | inactive
13 | CN(C)C(N)=NCCC[C@H](N)C(=O)O | inactive
14 | Cc1cc(NC2CCCCC2)nc(-n2nc(C)cc2C)n1 | inactive
15 | O=C(O)c1cc([N+](=O)[O-])ccc1NCCCc1ccccc1 | inactive
16 | C=CC(=O)c1ccc(CCCCCC)cc1 | inactive
17 | CC(C)NC[C@@H](O)c1ccc(O)c(O)c1 | inactive
18 | COc1ccc2c(c1)CCC1C2CC[C@@]2(C)C1CC[C@@H]2NCCCCCCN1C(=O)CCC1=O (stereo not given in full) | inactive
19 | Oc1ccc(C2CNCc3sccc32)cc1O (stereo not given) | inactive
20 | Clc1ccc(N2CCN(Cc3cc4ccccn4n3)CC2)cc1 | inactive

Row | Compound | Potency
21 | CN1CCc2cc(NC(=O)Nc3cccnc3)ccc21 | inactive
22 | CC(=O)N[C@H](C(=O)O)C(C)(C)SN=O | inactive
23 | C[N+]1(C)CCC(OC(=O)C(c2ccccc2)c2ccccc2)CC1 | inactive
24 | Nc1ncnc2c1c(I)cn2[C@@H]1C[C@H](N)[C@@H](O)[C@H]1O | inactive
25 | NCC1OC(O[C@H]2[C@H](O)[C@@H](OC3C(O)C(N)CC(N)C3OC3OC(CO)C(O)C(O)C3N)O[C@@H]2CO)C(N)C(O)C1O (stereo not given in full) | inactive
26 | O=C(c1ccc(Cl)cc1)N1CCN(c2ccc([N+](=O)[O-])c3ncccc23)CC1 | inactive
27 | CCCCCCCC/C=C\CCCCCCCC(=O)NCCO | inactive
28 | c1ccc(-c2ccccn2)nc1 | inactive
29 | C=CC(N)CCC(=O)O (stereo not given) | inactive
30 | C[C@@H](NC(=O)/C(C#N)=C/c1ccc(O)c(O)c1)c1ccccc1 | inactive
31 | N#C/C(=C\c1ccc(O)c(O)c1)C(=O)NCCCc1ccccc1 | inactive
32 | O=c1[nH]c2cc([N+](=O)[O-])c([N+](=O)[O-])cc2[nH]c1=O | inactive
33 | CN1C2CCC1CC(OC(=O)C(O)c1ccccc1)C2 (stereo not given) | inactive
34 | Oc1ccccc1O | inactive
35 | Cn1c(=O)c2[nH]c(-c3ccccc3)nc2n(C)c1=O | inactive
36 | NS(=O)(=O)C#Cc1ccccc1 | inactive
37 | CC(N)C(=O)OC(C)(C)Cc1ccc(Cl)cc1 (stereo not given) | inactive
38 | Oc1cc(O)cc(/C=C/c2ccc(O)c(O)c2)c1 | inactive
39 | CCCn1c(=O)c2[nH]c(-c3ccc(OCC(=O)NCCN)cc3)nc2n(CCC)c1=O | inactive
40 | Cc1ccc(S(=O)(=O)/C=C/C#N)cc1 | inactive
